Data published in PubChem BioAssay (NCI).
About 83,000 compounds went through this panel and 20% of them were active in at least one assay; those are over-represented in the sample as a whole.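 Growth was measured after 48 h exposure to one concentration of compound in 96-well plates. Values under 10 count as active.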 Active and inactive are the calls of the source.

Test system: BT-549 breast
Experiment: NCI-60 one-dose screen, 48 h (100 = growth as untreated, 0 = no growth, -100 = all killed)
Conditions: 10 µM unless noted

| SMILES | growth |
| --- | --- |
| O=C1c2cc(Br)ccc2-n2c1nc1cc(Br)ccc1c2=O | 124% (inactive) |
| C/C=C/[C@@H]1C=C[C@@H]2C[C@H](C)CC[C@H]2[C@]1(C)/C(O)=C1/C(=O)[C@H](CO)N(C)C1=O | 75.2% (inactive) |
| CCOC(=O)c1ccc(N/C=C/C(=O)c2ccccc2)cc1 | 114% (inactive) |
| CC(=O)C1=NN(c2ccc(Cl)cc2)C(=O)CN1C | 96.6% (inactive) |
| CCn1c2ccc(/C=N/OCCCN(C)C)cc2c2cc(/C=N/OCCCN(C)C)ccc21 | 60.9% (inactive) |
| Cc1ccc(C2CC(c3ccc(Nc4nc(NCCO)nc(Nc5ccc(Cl)cc5)n4)cc3)=Nc3c(N)nc(N)nc3N2)cc1 (stereo not given) | 80.7% (inactive) |
| Cn1ccnc1C(=O)/C=C/c1ccc(C(=O)Nc2ccc(NC(=O)CCNC(=O)c3csc(Br)n3)cc2)cc1 | 65.4% (inactive) |
| COc1cc(/C=N/n2cnc3oc(-c4ccccc4)cc3c2=N)cc(CN2CCCC2)c1O | 129% (inactive) |
| Cn1cc(-c2nn3c(=O)cc(-c4ccccc4)nc3s2)c2cc(F)ccc21 | 67% (inactive) |
| CCNC(=NCCCN(C)C)N/C(N)=N/c1nc2ccccc2s1 | 97.1% (inactive) |
| CS(=O)(=O)c1ccc2c(c1)c1c(n2S(=O)(=O)c2ccc(Cl)cc2)CCCC1 | -1.38% (active) |
| O=C(CSc1nnc(-c2ccc(Cl)cc2)n1-c1ccccc1)Nc1ccc(F)cc1 | 93.2% (inactive) |
| O=[N+]([O-])c1ccc(-c2nnc(SCc3ccc(O)c4ncccc34)n2-c2ccccc2)cc1 | 20% (inactive) |
| COc1cc2c3c(n(CCCN4CCC[C@H]4C(N)=O)c(=O)c2cc1OC)-c1cc2c(cc1C3=O)OCO2 | 27.3% (inactive) |
| O=C1[C@@H]2Cc3c([nH]c4ccccc34)[C@H](c3c(Cl)cccc3Cl)N2C(=O)CN1C1CCN(Cc2ccccc2)CC1 | 29.4% (inactive) |
| COc1ccc(C(=O)c2c(N)c(C#N)cn2-c2cccc(OC)c2)cc1 | 41.9% (inactive) |

| SMILES | growth |
| --- | --- |
| Nc1ccc(-c2nnc(SCc3ccc(O)c4ncccc34)o2)cc1 | -11.7% (active) |
| C/C(=N/Nc1nc(N/N=C(/C)c2ccc([N+](=O)[O-])cc2)nc(N2CCOCC2)n1)c1ccc([N+](=O)[O-])cc1 | 67.3% (inactive) |
| O=C1c2c(O)cc(O)cc2O[C@@H](c2ccc(O)cc2)[C@@H]1c1c(O)cc(O)c2c(=O)cc(-c3ccc(O)c(O)c3)oc12 | 98.3% (inactive) |
| COc1ccc2c(c1)oc1c3[nH]c4ccccc4c3c3c(c21)C(=O)N(O)C3=O | 40.9% (inactive) |
| COc1cc2c3c(n(CCCNC4CCCCC4)c(=O)c2cc1OC)-c1cc2c(cc1C3=O)OCO2 | 78.2% (inactive) |
| C=CCn1c(SCC(=O)Nc2cccc(C(=O)/C=C/c3cc(OC)c(OC)c(OC)c3)c2)nc2ccccc2c1=O | 75.9% (inactive) |
| O=C1c2c(c3c4cc(O)ccc4oc3c3[nH]c4ccccc4c23)C(=O)N1O | -9.43% (active) |
| COC(=O)c1nc(-c2ccc(C)cc2)oc1S(=O)(=O)N1CCN(c2oc(-c3ccccc3)nc2C#N)CC1 | 99.7% (inactive) |
| COc1ccc(-c2nnc(SCc3ccc(O)c4ncccc34)n2-c2ccccc2)cc1 | 19.7% (inactive) |
| Oc1ccccc1/C=N/Nc1nc(N/N=C/c2ccccc2O)nc(N2CCOCC2)n1 | 76.3% (inactive) |
| NS(=O)(=O)c1ccc(-n2cc(CC=O)nn2)cc1 | 111% (inactive) |
| O=C(Cn1cc(CN2C(=O)c3ccc([N+](=O)[O-])cc3C2=O)nn1)Nc1ccc(F)cc1Cl | 92.4% (inactive) |
| C/C=C/C=C1\C[C@H]2CO[C@H](O2)C1=O | 127% (inactive) |
| O=C(COc1ccc(/C=C2\SC(=O)NC2=O)cc1)Nc1ccc(C(=O)/C=C/c2cc3ccccc3nc2Cl)cc1 | 67.7% (inactive) |
| O=c1oc2ccc(-c3ccc(F)cc3F)cc2c(=O)n1-c1ccc(F)c(F)c1 | -2.01% (active) |

Test system: MDA-MB-435 melanoma
Experiment: as above
Conditions: 10 µM unless noted

| SMILES | growth |
| --- | --- |
| CC(=O)NC(C)(C)C(=O)N1CCC[C@H]1C(=O)NC(C)(C)C(=O)N[C@@H](C)C(=O)NC(C)(C)C(=O)NC(C)(C)C(=O)N[C@@H](CCC(N)=O)C(=O)NC(C)(C)C(=O)N[C@H](C(=O)NC(C)(C)C(=O)NCC(=O)N[C@@H](CC(C)C)C(=O)NC(C)(C)C(=O)N1CCC[C@H]1C(=O)N[C@H](C(=O)NC(C)(C)C(=O)NC(C)(C)C(=O)N[C@@H](CCC(N)=O)C(=O)N[C@@H](CCC(N)=O)C(=O)N[C@H](CO)Cc1ccccc1)C(C)C)C(C)C | 17% [4.25 µM] (inactive) |
| NC(=S)N/N=C(/C=C/c1cn(-c2ccccc2)nc1-c1ccc(Cl)cc1)c1cc2ccccc2oc1=O | 55.6% (inactive) |
| Cc1ccc(/C=C/c2nn3c(-c4ccco4)nnc3s2)cc1 | 97.1% (inactive) |
| COCCOc1ccc(-c2csc(NC(C)=O)n2)cc1NS(=O)(=O)c1cccc2c(N(C)C)cccc12 | 105% (inactive) |
| COc1cc2cc(Oc3ccc(NC(=O)c4cccc(C(F)(F)F)c4)cc3)c(C)nc2cc1OCCN(C)C | 6.7% (active) |
| C=C(C)[C@@H]1CC[C@]2(COS(C)(=O)=O)CC[C@]3(C)[C@H](CC[C@@H]4[C@@]5(C)CCCNC(C)(C)[C@@H]5CC[C@]43C)[C@@H]12 | 44.9% (inactive) |
| NC(=O)C(=Cc1ccc(Cl)cc1)C(N)=O | 69.6% (inactive) |
| CCc1ccc(NC(=O)N[C@@H](Cc2cccc(F)c2)C(=O)N[C@@H]2C(=O)N3CCC[C@H]3C(=O)N3CCCC[C@H]3C(=O)N[C@@H](C)C(=O)N3C[C@H](C)C[C@H]3C(=O)O[C@H]2C)c(F)c1 | 19.2% (inactive) |
| O=C1c2cc(Br)ccc2-n2c1nc1cc(Br)ccc1c2=O | -85.6% (active) |
| C/C=C/[C@@H]1C=C[C@@H]2C[C@H](C)CC[C@H]2[C@]1(C)/C(O)=C1/C(=O)[C@H](CO)N(C)C1=O | 74.8% (inactive) |
| CCOC(=O)c1ccc(N/C=C/C(=O)c2ccccc2)cc1 | 92.7% (inactive) |
| CC(=O)C1=NN(c2ccc(Cl)cc2)C(=O)CN1C | 103% (inactive) |
| CCn1c2ccc(/C=N/OCCCN(C)C)cc2c2cc(/C=N/OCCCN(C)C)ccc21 | -48.9% (active) |
| Cc1ccc(C2CC(c3ccc(Nc4nc(NCCO)nc(Nc5ccc(Cl)cc5)n4)cc3)=Nc3c(N)nc(N)nc3N2)cc1 (stereo not given) | -93.1% (active) |
| Cn1ccnc1C(=O)/C=C/c1ccc(C(=O)Nc2ccc(NC(=O)CCNC(=O)c3csc(Br)n3)cc2)cc1 | 44.2% (inactive) |
| COc1cc(/C=N/n2cnc3oc(-c4ccccc4)cc3c2=N)cc(CN2CCCC2)c1O | 96.6% (inactive) |
| Cn1cc(-c2nn3c(=O)cc(-c4ccccc4)nc3s2)c2cc(F)ccc21 | -5.19% (active) |
| CCNC(=NCCCN(C)C)N/C(N)=N/c1nc2ccccc2s1 | 93.8% (inactive) |
| CS(=O)(=O)c1ccc2c(c1)c1c(n2S(=O)(=O)c2ccc(Cl)cc2)CCCC1 | -11% (active) |
| O=C(CSc1nnc(-c2ccc(Cl)cc2)n1-c1ccccc1)Nc1ccc(F)cc1 | 92.9% (inactive) |

| SMILES | growth |
| --- | --- |
| O=[N+]([O-])c1ccc(-c2nnc(SCc3ccc(O)c4ncccc34)n2-c2ccccc2)cc1 | 14% (inactive) |
| COc1cc2c3c(n(CCCN4CCC[C@H]4C(N)=O)c(=O)c2cc1OC)-c1cc2c(cc1C3=O)OCO2 | 31.8% (inactive) |
| O=C1[C@@H]2Cc3c([nH]c4ccccc34)[C@H](c3c(Cl)cccc3Cl)N2C(=O)CN1C1CCN(Cc2ccccc2)CC1 | -61.8% (active) |
| COc1ccc(C(=O)c2c(N)c(C#N)cn2-c2cccc(OC)c2)cc1 | -37.3% (active) |
| Nc1ccc(-c2nnc(SCc3ccc(O)c4ncccc34)o2)cc1 | 7.57% (active) |
| C/C(=N/Nc1nc(N/N=C(/C)c2ccc([N+](=O)[O-])cc2)nc(N2CCOCC2)n1)c1ccc([N+](=O)[O-])cc1 | 85% (inactive) |
| O=C1c2c(O)cc(O)cc2O[C@@H](c2ccc(O)cc2)[C@@H]1c1c(O)cc(O)c2c(=O)cc(-c3ccc(O)c(O)c3)oc12 | 110% (inactive) |
| COc1ccc2c(c1)oc1c3[nH]c4ccccc4c3c3c(c21)C(=O)N(O)C3=O | 53.2% (inactive) |
| COc1cc2c3c(n(CCCNC4CCCCC4)c(=O)c2cc1OC)-c1cc2c(cc1C3=O)OCO2 | 102% (inactive) |
| C=CCn1c(SCC(=O)Nc2cccc(C(=O)/C=C/c3cc(OC)c(OC)c(OC)c3)c2)nc2ccccc2c1=O | 21.7% (inactive) |
| O=C1c2c(c3c4cc(O)ccc4oc3c3[nH]c4ccccc4c23)C(=O)N1O | -13.8% (active) |
| COC(=O)c1nc(-c2ccc(C)cc2)oc1S(=O)(=O)N1CCN(c2oc(-c3ccccc3)nc2C#N)CC1 | 102% (inactive) |
| COc1ccc(-c2nnc(SCc3ccc(O)c4ncccc34)n2-c2ccccc2)cc1 | 14.3% (inactive) |
| Oc1ccccc1/C=N/Nc1nc(N/N=C/c2ccccc2O)nc(N2CCOCC2)n1 | 58.9% (inactive) |
| NS(=O)(=O)c1ccc(-n2cc(CC=O)nn2)cc1 | 102% (inactive) |
| O=C(Cn1cc(CN2C(=O)c3ccc([N+](=O)[O-])cc3C2=O)nn1)Nc1ccc(F)cc1Cl | 101% (inactive) |
| C/C=C/C=C1\C[C@H]2CO[C@H](O2)C1=O | 101% (inactive) |
| O=C(COc1ccc(/C=C2\SC(=O)NC2=O)cc1)Nc1ccc(C(=O)/C=C/c2cc3ccccc3nc2Cl)cc1 | 13.6% (inactive) |
| O=c1oc2ccc(-c3ccc(F)cc3F)cc2c(=O)n1-c1ccc(F)c(F)c1 | 3.43% (active) |
